Assay outcomes: PubChem, The Scripps Research Institute Molecular Screening Center
An excerpt weighted towards active compounds, which were near 4.1% of everything screened.
rCAG binder = binders of r(CAG) RNA repeats, primary screen, biochemical, fluorescence | 1.3% of 370,000 active | AID 651821, 2012 | inhibition, % at 3 µM | r(CAG) RNA repeat, TO-PRO-1 dye displacement fluorescence;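 active = inhibition above the plate cutoff, the mean of all test compounds on that plate plus 3 SD, cut at about 35% in these data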;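 note: 0% = DMSO alone and 100% = 100 µM mitoxantrone as full dye displacement; higher means more dye released from RNA so lower well fluorescence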
MBD2 inh = inhibitors of MBD2 binding to methylated DNA, primary screen, biochemical, TR-FRET, DNA-binding domain, human; Methyl-CpG-binding domain protein 2 (Homo sapiens), Q9UBB5; MBD2 binding to methylated oligonucleotide; inhibition, % at 4.4 µM; 0.31% of 370,000 active; AID 686964, 2013; in the data active = inhibition above about 13%
UHRF1 MBD2 ctr = UHRF1 methylated DNA binding inhibitors, primary screen, counter-screen for MBD2 inhibitor project, biochemical, TR-FRET, human UHRF1, single concentration | AID 687016, 2013 | 0.75% of 370,000 active | E3 ubiquitin-protein ligase UHRF1 (Homo sapiens), Q96T88 | UHRF1 binding to methylated oligo | inhibition, % at 4.4 µM; in the data active = inhibition above about 21%;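 note: UHRF1 SRA domain binding a hemimethylated CpG hairpin DNA probe; 0% = median of test compound wells and 100% = reference inhibitor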
PRMT1 inh = PRMT1 methyltransferase inhibitors, primary screen, biochemical, fluorescence polarization; 1.3% of 370,000 active; inhibition, % at 2.79 µM; recombinant PRMT1, activity-based probe fluorescence polarization; Protein arginine N-methyltransferase 1 (Homo sapiens), Q99873; AID 652257, 2013;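 active = inhibition above about 21% made by adding two undisclosed values, limit read from the data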
Target sequence (Q99873 whole entry, looked up): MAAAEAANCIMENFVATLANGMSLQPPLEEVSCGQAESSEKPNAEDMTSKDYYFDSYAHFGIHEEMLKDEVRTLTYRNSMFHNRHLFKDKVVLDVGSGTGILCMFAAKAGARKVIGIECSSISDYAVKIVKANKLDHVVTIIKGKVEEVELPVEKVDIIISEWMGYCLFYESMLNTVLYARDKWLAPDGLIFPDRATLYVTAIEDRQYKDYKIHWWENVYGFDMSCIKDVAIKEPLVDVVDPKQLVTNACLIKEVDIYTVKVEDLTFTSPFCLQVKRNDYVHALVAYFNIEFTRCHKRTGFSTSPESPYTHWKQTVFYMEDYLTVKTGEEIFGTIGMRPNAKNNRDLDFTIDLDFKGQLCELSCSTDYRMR
ABHD5-PLIN5 inh = ABHD5-PLIN5 interaction inhibitors, primary screen, cell lysate, split luciferase complementation, luminescence; Split G. princeps luciferase complementation, 4 h; 0.78% of 360,000 active; Perilipin-5 (Homo sapiens) + 1-acylglycerol-3-phosphate O-acyltransferase ABHD5 (Homo …; inhibition, % at 4 µM;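 active = inhibition above the mean inhibition across every tested compound plus 3 SD, cut at about 22% in these data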;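 note: 0% = DMSO only wells and the 100% control is not disclosed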
LEDGF integ inh = blockers of LEDGF/p75-dependent integrase strand transfer – biochemical, TR-FRET, high throughput, primary screen; HIV-1 integrase (with human LEDGF/p75); TR-FRET IN-LEDGF/p75 DNA integration, Eu/Cy5; inhibition, % at 3.7 µM; 0.64% of 370,000 active;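 active = inhibition above the screen-wide mean plus 3 SD, cut at about 13% in these data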;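 note: signal is the Cy5 over europium emission ratio at 671 and 618 nm; 0% = plate median of compound wells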
UHRF1 DNA bind = UHRF1 methylated DNA binding inhibitors, counter-screen for MBD2 inhibitor project, biochemical, TR-FRET, human UHRF1; inhibition, % at 4.4 µM; UHRF1 binding to methylated oligonucleotide; 25% of 1,000 active; shares compounds with MBD2 inh; AID 720530, 2013; in the data active = inhibition above about 21%;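 note: UHRF1 SRA domain binding a labeled hemimethylated CpG hairpin DNA; 0% = vehicle only and 100% = reference inhibitor with vehicle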
MBD2 confirm = inhibitors of MBD2 binding to methylated DNA, confirmation, biochemical, TR-FRET, DNA-binding domain, human; shares compounds with MBD2 inh; TR-FRET MBD2-DBD binding to methylated oligonucleotide; inhibition, % at 4.4 µM; 26% of 1,000 active
IN multimer act = HIV-1 IN multimer formation enhancers, counter-screen for LEDGF/p75 integration inhibitor project, biochemical, TR-FRET. activation, % at 7.7 µM. 17% of 2,000 active. shares compounds with LEDGF integ inh. TR-FRET HIV-1 integrase multimerization. AID 1053131, 2014; in the data active = activation above about 8.9%
TRFRET interf = TR-FRET optical interference artefacts, confirmation, artefact control for LEDGF/p75-dependent integration inhibitor project, biochemical, HIV-1 IN multimerization; shares compounds with LEDGF integ inh; TR-FRET optical interference counterscreen; inhibition, % at 7.7 µM; 2,000 tested, under 10 active; AID 1053135, 2014;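 active = inhibition above the mean over all tested compounds plus 3 SD, which no compound reached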;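 note: 0% = integrase with antibodies and DMSO and 100% = antibodies without integrase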
LEDGF integ conf = inhibitors of HIV-1 IN-LEDGF/p75 DNA integration, confirmation, biochemical, TR-FRET. shares compounds with LEDGF integ inh. TR-FRET LEDGF/p75-dependent HIV-1 integration. inhibition, % at 3.7 µM. 36% of 2,000 active. AID 1053136, 2014
Numbers without * were called inactive; nt = no result shown; ! = repeats disagree. Cut-off read from the data, not from the text of the source, unless noted: active = inhibition above about 14%; inactive = the rest.

SMILES	rCAG binder	MBD2 inh	UHRF1 MBD2 ctr	PRMT1 inh	ABHD5-PLIN5 inh	LEDGF integ inh	UHRF1 DNA bind	MBD2 confirm	others
C=C(C)C(=O)Nc1cccc(C2=NOC3(C2)C[C@@H](C(N)=O)N(C(=O)C(=C)C)C3)c1 (some centres undefined)	0.5	35.1*	73.6*	-1.3	-1.0	15.5*	72.8*	41.8*	IN multimer act=17.4*;TRFRET interf=-87.8;LEDGF integ conf=30.0*
C=CCNc1cccc2c1S(=O)(=O)N[C@@H](CC(C)C)CO2	4.1	-0.4	5.2	1.7	nt	1.8	nt	nt
Cc1ccc(-c2nc3c(c(=O)[nH]c(=O)n3Cc3ccccc3)n2C)o1	24.3	16.3*	29.6*	16.9	15.0	22.6*	16.1	9.3	IN multimer act=8.8;TRFRET interf=-44.4;LEDGF integ conf=33.8*
O=C(OCC#CCSc1nnc(-c2ccccc2)o1)c1ccc(F)cc1	nt	-2.9	-1.5	-2.5	nt	-1.9	nt	nt
Cc1ccc(/C=N/Nc2ccc(C(=O)O)cc2)s1	24.0	-0.5	-0.6	-1.2	-2.4	-2.5	nt	nt
COC(=O)[C@]12C[C@H](CC(=O)NCC3CCCCC3)C(=O)N(Cc3ccc(Cl)cc3Cl)C1=C[C@H](C(C)(C)C)O[C@@H]2C	8.1	-3.8	0.2	2.6	nt	-1.9	nt	nt
COc1ccc(-n2c(COc3ccccc3)nnc2SCc2nc3ccccc3[nH]2)cc1	2.2	-3.4	-0.8	-2.9	nt	-1.2	nt	nt
N[C@@H](Cc1ccc(O)c(O)c1)C(=O)O	32.0	34.1*	66.8*	9.0	-3.0	89.4*	96.3*	58.6*	IN multimer act=53.0*;TRFRET interf=-266.7;LEDGF integ conf=93.3*
Cc1ccc(-n2c3c(c(=O)[nH]c2=O)C(NS(=O)(=O)c2ccc(C)cc2)(C(F)(F)F)C(=O)N3)cc1 (centres undefined)	6.7	3.4	18.4	-0.1	-2.5	5.6	nt	nt
CCCCCCc1ccc(NC(=O)[C@@H]2CC=C[C@@H]3CCN(Cc4ccccc4)C(=O)[C@@H]32)cc1	nt	-3.0	0.2	1.1	nt	1.0	nt	nt
CC1Cc2ccccc2N1S(=O)(=O)c1ccc2c(c1)n(C)c(=O)c(=O)n2C (centres undefined)	-1.4	13.6*	4.3	-1.0	3.0	3.7	1.0	4.3
C[C@@H]1COc2cc(N3CCOCC3)ccc2S(=O)(=O)N1	1.2	4.6	13.9	-2.7	nt	7.2	nt	nt
CN(c1ccc(C(=O)O)cc1)S(=O)(=O)c1ccccc1	0.3	1.5	-1.8	0.8	-4.7	0.9	nt	nt
O=C(N/C=C/c1ccco1)OCc1ccccc1	33.0	15.3*	23.6*	15.2	4.2	36.0*	26.0*	26.6*	IN multimer act=31.1*;TRFRET interf=-156.5;LEDGF integ conf=36.4*
COC[C@@H]1CCCN1c1ccc2c(c1)OCCCN(C1CC1)S2(=O)=O	2.2	3.4	6.0	-2.5	nt	-0.7	nt	nt
C=CCOC(=O)N[C@@H](c1cccc(OC)c1)[C@@H](C)/C=C/CC(=O)O	1.6	-5.2	-0.7	5.2	nt	0.0	nt	nt
O=C(COC(=O)CN1C(=O)c2ccccc2C1=O)Nc1ccccc1[N+](=O)[O-]	0.5	19.2*	23.6*	2.5	-0.6	0.9	3.1	2.0
Nc1cccc2c1C(=O)N(CC(=O)NC13CC4CC(CC(C4)C1)C3)C2=O	-1.0	-1.0	-0.6	1.8	-1.4	5.0	nt	nt
O=S(=O)(CS(=O)(=O)c1ccccc1)c1ccccc1	2.5	-0.2	2.2	-2.5	2.0	1.6	nt	nt
COc1cccc(CNC(=O)[C@H]2CCCN2C(=O)[C@H]2CCCN2C(=O)c2cccc(OC)c2)c1	-0.1	2.6	0.0	3.6	nt	-4.5	nt	nt
CCOC(=O)c1cnc2c(ccc3ccccc32)c1NCCCN(C)C	8.7	20.0*	3.9	4.4	4.5	2.4	4.7	26.1*
N#C/C(=C\c1ccc(O)c(O)c1)C(=O)Nc1cccc2ncccc12	27.3	20.5*	27.6*	10.2	4.0	48.6*	13.0	11.2	IN multimer act=71.6*;TRFRET interf=-256.1;LEDGF integ conf=84.8*
COc1ccccc1Cc1c(-c2ccc(OC)c(OC)c2)nc2cc(C)c(Br)c(C)n12	3.2	18.6*	25.9*	7.8	-3.2	18.3*	-1.2	2.8	IN multimer act=-0.2;TRFRET interf=0.7;LEDGF integ conf=-7.1
CCCOc1ccc(/C=c2\sc3nc(-c4ccco4)nn3c2=O)cc1OCC	20.4	30.8*	30.6*	16.2	-1.5	13.5*	10.1	2.8	IN multimer act=-1.9;TRFRET interf=9.3;LEDGF integ conf=7.7
CC(=O)Nc1ccc(SC[C@H](Cc2ccccc2)N2CC[C@@H](O)CCC2=O)cc1	1.1	0.7	-0.4	7.0	-4.4	-0.2	nt	nt
SMILES	rCAG binder	MBD2 inh	UHRF1 MBD2 ctr	PRMT1 inh	ABHD5-PLIN5 inh	LEDGF integ inh	UHRF1 DNA bind	MBD2 confirm	others
COc1ccc(-c2nc3ccc(Cl)cn3c2Cc2ccccc2)cc1OC	23.7	1.0	11.0	0.7	-1.2	-2.7	nt	nt
O=C(O)CC(C(=O)O)N1C(=O)/C(=C/C=C/c2ccco2)SC1=S (centres undefined)	34.0	108.8*	100.0*	54.0*	2.9	88.8*	92.0*	58.6*	IN multimer act=36.6*;TRFRET interf=-184.5;LEDGF integ conf=94.1*
COc1ccc(C(c2c(C)[nH]n(-c3ccccc3)c2=O)c2c(C)[nH]n(-c3ccccc3)c2=O)cc1OC	14.7	16.4*	20.6	2.9	-3.0	26.1*	1.5	-0.2	IN multimer act=4.4;TRFRET interf=-15.8;LEDGF integ conf=8.1
CC1=NN(c2ccccc2)C(=O)C1	2.9	17.5*	18.3	14.8	-28.7	30.9*	5.8	0.7	IN multimer act=1.2;TRFRET interf=-4.3;LEDGF integ conf=1.1
Cc1ccc(S(=O)(=O)NN=C2CC3CCC2(C)C3(C)C)cc1 (centres undefined)	-1.9	2.2	-0.1	6.5	-2.6	17.1*	nt	nt	IN multimer act=1.8;TRFRET interf=-9.0;LEDGF integ conf=-3.3
COc1ccc(CC(=O)Nc2ccc(S(=O)(=O)Nc3cc(C)on3)cc2)cc1	13.5	-4.4	-1.1	-0.2	-7.5	-0.3	nt	nt
Cc1c(O)cc2c(c1O)C(=O)CC(c1ccc(O)cc1)O2 (centres undefined)	20.7	15.1*	28.7*	2.3	3.8	21.8*	8.8	2.6	IN multimer act=36.8*;TRFRET interf=-185.5;LEDGF integ conf=39.2*
